Reference: the supplement of paper PMC6124720
Where a name gives a salt, the structure may show the parent alone. A number with no mark means an inactive call.

System: Pseudogymnoascus destructans 20631-21
Assay: growth activity index (DuctApe, 0 = no growth, 9 = maximal growth) (index 0-9); higher = more fungal growth (less inhibition), active = 0 or less; extreme values may be limits of the assay
Settings: temperature: 13 °C, YPD
[1] = concentration level (1-4, increasing; Biolog proprietary): 1
[2] = concentration level (1-4, increasing; Biolog proprietary): 2
[3] = concentration level (1-4, increasing; Biolog proprietary): 3
[4] = concentration level (1-4, increasing; Biolog proprietary): 4
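Further: biolog Phenotype Microarray plates PM21–25, OD595 followed daily over 11 days, growth curves converted to index, mean of two independent experiments.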

Compound: O=C(O)C(O)C(O)C(=O)O (stereo not drawn) [Tartaric acid] (Biolog plate: PM25)
- growth activity index [1]: 3.33
- growth activity index [2]: 2
- growth activity index [3]: 4.33
- growth activity index [4]: 1.33

Compound: NC(N)=NCCC[C@H](N)C(=O)NO [L-Arginine hydroxamate] (Biolog plate: PM22)
- growth activity index [1]: 5.67
- growth activity index [2]: 5
- growth activity index [3]: 3.33
- growth activity index [4]: 0.667

Compound: NC[C@H]1O[C@H](O[C@H]2[C@H](O)[C@@H](O[C@H]3O[C@H](CO)[C@@H](O)[C@H](N)[C@H]3O)[C@H](N)C[C@@H]2N)[C@H](O)[C@@H](O)[C@@H]1O [Kanamycin] (Biolog plate: PM25)
- growth activity index [1]: 5
- growth activity index [2]: 5
- growth activity index [3]: 5
- growth activity index [4]: 4.33

Compound: [Cl][Co][Cl] [Cobalt (II) chloride] (Biolog plate: PM23)
- growth activity index [1]: 3.33
- growth activity index [2]: 4
- growth activity index [3]: 4.33
- growth activity index [4]: 1

Compound: CN1CCN(CCCN2c3ccccc3Sc3ccc(C(F)(F)F)cc32)CC1 [Trifluoperazine] (Biolog plate: PM21)
- growth activity index [1]: 0 (active)
- growth activity index [2]: 0.25
- growth activity index [3]: 3.5
- growth activity index [4]: 6.25

Compound: [Cl-].[Cl-].[Zn+2] [Zinc chloride] (Biolog plate: PM21)
- growth activity index [1]: 5.75
- growth activity index [2]: 6.75
- growth activity index [3]: 7
- growth activity index [4]: 6.25

Compound: CSc1ccc2c(c1)N(CCC1CCCCN1C)c1ccccc1S2 (stereo not drawn) [Thioridazine] (Biolog plate: PM24)
- growth activity index [1]: 3.33
- growth activity index [2]: 1.33
- growth activity index [3]: 0 (active)
- growth activity index [4]: 1.33

Compound: NC(N)=O [Urea hydrogen peroxide] (Biolog plate: PM22)
- growth activity index [1]: 4.67
- growth activity index [2]: 4
- growth activity index [3]: 4.67
- growth activity index [4]: 4.33

Compound: O=C([O-])c1ccccc1O.[Na+] [Sodium Salicylate] (Biolog plate: PM25)
- growth activity index [1]: 4.67
- growth activity index [2]: 3.33
- growth activity index [3]: 4
- growth activity index [4]: 4

Compound: O=C(O)/C=C/c1ccccc1 [Cinnamic acid] (Biolog plate: PM25)
- growth activity index [1]: 5
- growth activity index [2]: 4.67
- growth activity index [3]: 5
- growth activity index [4]: 5

Compound: [I-].[K+] [Potassium iodide] (Biolog plate: PM22)
- growth activity index [1]: 0 (active)
- growth activity index [2]: 0 (active)
- growth activity index [3]: 0 (active)
- growth activity index [4]: 0 (active)

Compound: Clc1ccc(COC(Cn2ccnc2)c2ccc(Cl)cc2Cl)c(Cl)c1 (stereo not drawn) [Miconazole Nitrate] (Biolog plate: PM24)
- growth activity index [1]: 4.67
- growth activity index [2]: 0.333
- growth activity index [3]: 0.333
- growth activity index [4]: 0 (active)

Compound: O=[Si](O)O [Sodium metasilicate] (Biolog plate: PM24)
- growth activity index [1]: 4.33
- growth activity index [2]: 2.67
- growth activity index [3]: 2.67
- growth activity index [4]: 3.33

Compound: CN(C)C(=O)/N=N/C(=O)N(C)C [Diamide] (Biolog plate: PM21)
- growth activity index [1]: 5.75
- growth activity index [2]: 5
- growth activity index [3]: 0 (active)
- growth activity index [4]: 0 (active)

Compound: O=S(=O)([O-])[O-].[Cu+2] [Copper (II) sulfate] (Biolog plate: PM21)
- growth activity index [1]: 6
- growth activity index [2]: 6
- growth activity index [3]: 6
- growth activity index [4]: 6

Compound: [Na+].[O]=[V](=[O])[O-] [Sodium metavanadate] (Biolog plate: PM22)
- growth activity index [1]: 5
- growth activity index [2]: 4.33
- growth activity index [3]: 5
- growth activity index [4]: 3.67

Compound: COc1cc(/C=C/C(=O)O)ccc1O [Ferulic acid] (Biolog plate: PM25)
- growth activity index [1]: 1
- growth activity index [2]: 0 (active)
- growth activity index [3]: 0 (active)
- growth activity index [4]: 1

Compound: N.N.O=S(=O)(O)O [Ammonium Sulfate] (Biolog plate: PM23)
- growth activity index [1]: 4.33
- growth activity index [2]: 5.33
- growth activity index [3]: 4
- growth activity index [4]: 2.67

Compound: CC(C)Cc1ccc(C(C)C(=O)O)cc1 (stereo not drawn) [Ibuprofen] (Biolog plate: PM25)
- growth activity index [1]: 4.33
- growth activity index [2]: 4.67
- growth activity index [3]: 4
- growth activity index [4]: 5

Compound: CN(C)CCC=C1c2ccccc2CCc2ccccc21 [Amitriptyline] (Biolog plate: PM25)
- growth activity index [1]: 0 (active)
- growth activity index [2]: 0 (active)
- growth activity index [3]: 2.67
- growth activity index [4]: 6.33

Compound: CC(=O)OCC1=C(C(=O)O)N2C(=O)[C@@H](NC(=O)Cc3cccs3)[C@H]2SC1 [Cephalotin] (Biolog plate: PM22)
- growth activity index [1]: 5.67
- growth activity index [2]: 5
- growth activity index [3]: 5
- growth activity index [4]: 1

Compound: COc1ccc2cc3[n+](cc2c1OC)CCc1cc2c(cc1-3)OCO2 [Berberine Chloride] (Biolog plate: PM24)
- growth activity index [1]: 4
- growth activity index [2]: 4.67
- growth activity index [3]: 0.333
- growth activity index [4]: 0.667

Compound: NO [Hydroxylamine] (Biolog plate: PM23)
- growth activity index [1]: 4
- growth activity index [2]: 4
- growth activity index [3]: 2.67
- growth activity index [4]: 0 (active)

Compound: CN(C)CCCN1c2ccccc2Sc2ccc(Cl)cc21 [Chlorpromazine] (Biolog plate: PM23)
- growth activity index [1]: 5
- growth activity index [2]: 0 (active)
- growth activity index [3]: 0 (active)
- growth activity index [4]: 2

Compound: Cc1cc(N)c2ccccc2[n+]1CCCCCCCCCC[n+]1c(C)cc(N)c2ccccc21 [Dequalinium chloride] (Biolog plate: PM23)
- growth activity index [1]: 4
- growth activity index [2]: 4.67
- growth activity index [3]: 2
- growth activity index [4]: 1

Compound: [Cl][Pd][Cl] [Palladium(II) Chloride] (Biolog plate: PM25)
- growth activity index [1]: 4.33
- growth activity index [2]: 4
- growth activity index [3]: 4.67
- growth activity index [4]: 5

Compound: C[C@H]1c2cccc(O)c2C(=O)C2=C(O)[C@]3(O)C(=O)C(C(N)=O)=C(O)[C@@H](N(C)C)[C@@H]3[C@@H](O)[C@@H]21 [Doxycycline] (Biolog plate: PM23)
- growth activity index [1]: 4.67
- growth activity index [2]: 5
- growth activity index [3]: 5.33
- growth activity index [4]: 6

Compound: N=C(N)N [Guanidine hydrochloride] (Biolog plate: PM21)
- growth activity index [1]: 5.25
- growth activity index [2]: 5
- growth activity index [3]: 0.5
- growth activity index [4]: 0.25

Compound: NC[C@@H]1O[C@H](O[C@H]2[C@@H](O)[C@H](O[C@@H]3[C@@H](O)[C@H](N)C[C@H](N)[C@H]3O[C@H]3O[C@H](CO)[C@@H](O)[C@H](O)[C@H]3N)O[C@@H]2CO)[C@H](N)[C@@H](O)[C@@H]1O [Paromomycin] (Biolog plate: PM22)
- growth activity index [1]: 1
- growth activity index [2]: 1
- growth activity index [3]: 0.667
- growth activity index [4]: 0 (active)

Compound: NC(=O)NO [Hydroxyurea] (Biolog plate: PM25)
- growth activity index [1]: 1
- growth activity index [2]: 0.333
- growth activity index [3]: 0 (active)
- growth activity index [4]: 0 (active)

Compound: [F-].[Na+] [Sodium Fluoride] (Biolog plate: PM24)
- growth activity index [1]: 4.33
- growth activity index [2]: 4.67
- growth activity index [3]: 5.33
- growth activity index [4]: 4.67

Compound: Cn1c(=O)c2c(ncn2C)n(C)c1=O [Caffeine] (Biolog plate: PM22)
- growth activity index [1]: 5
- growth activity index [2]: 4
- growth activity index [3]: 0 (active)
- growth activity index [4]: 0 (active)

Compound: NCCSCC(N)C(=O)O (stereo not drawn) [Thialysine] (Biolog plate: PM24)
- growth activity index [1]: 4
- growth activity index [2]: 4
- growth activity index [3]: 4.67
- growth activity index [4]: 5

Compound: CO/N=C(\C(=O)N[C@@H]1C(=O)N2C(C(=O)O)=C(CSc3nc(=O)c(O)nn3C)CS[C@H]12)c1csc(N)n1 [Ceftriaxone] (Biolog plate: PM22)
- growth activity index [1]: 2
- growth activity index [2]: 0 (active)
- growth activity index [3]: 0 (active)
- growth activity index [4]: 0 (active)

Compound: N[C@@H]1CONC1=O [D-Cycloserine] (Biolog plate: PM21)
- growth activity index [1]: 4
- growth activity index [2]: 5
- growth activity index [3]: 4.25
- growth activity index [4]: 0 (active)

Compound: CCCCCCCCCCCCCCCCOP(=O)([O-])OCC[N+](C)(C)C [Miltefosine] (Biolog plate: PM22)
- growth activity index [1]: 5
- growth activity index [2]: 3
- growth activity index [3]: 0 (active)
- growth activity index [4]: 0 (active)

Compound: CCCCCCCC(=O)[O-].[Na+] [Sodium Caprylate] (Biolog plate: PM23)
- growth activity index [1]: 1
- growth activity index [2]: 3.33
- growth activity index [3]: 4
- growth activity index [4]: 4
